Compound activity deposited in PubChem BioAssay by Broad Institute.
CASP6 VEID inh: caspase-6 (human) enzyme inhibition | purified caspase-6, Z-VEID-R110 cleavage fluorescence | inhibition, % at 12.5 µM | 0.53% of 350,000 active;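 active = mean inhibition across replicates at least about 35%, with every replicate also reaching that limit, limit read from the data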;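 note: 0% = median of neutral control wells and 100% = no fluorescence left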
FGF22 binding: FGF22 (human) thermal shift binding | 1.5% of 340,000 active | recombinant FGF22 thermal shift, SYPRO orange fluorescence; percent of sucrose octasulfate shift, DMSO zero | activity (Tm shift, normalised), % at 9.99 µM | Q9HCT0;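 active = mean Tm shift, scaled 0 neutral to 100 positive control, at about 1.3% or above, every replicate too, limit read from the data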
SIRT5 block: sirtuin-5 (human) deacylase inhibition; inhibition, % at 15 µM; AID 652115; Purified SirT5, succinyl-peptide AMC, trypsin-coupled fluorescence; 1.1% of 330,000 active; in the data active = inhibition above about 15%
ERAP1 HTS inh: inhibitors of human ERAP1 aminopeptidase; 0.15% of 340,000 active; inhibition, % at 10.7 µM; AID 652197; Q9NZ08; recombinant ERAP1, Leu-AMC fluorescence, 60 min;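 active = mean replicate inhibition of at least 30%, or all replicates individually reaching that 30% level; inactive = mean below 30% and not every replicate reaching it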;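 note: 0% = neutral control wells and 100% = L-leucinethiol positive control wells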
Target sequence (Q9NZ08 whole entry, looked up): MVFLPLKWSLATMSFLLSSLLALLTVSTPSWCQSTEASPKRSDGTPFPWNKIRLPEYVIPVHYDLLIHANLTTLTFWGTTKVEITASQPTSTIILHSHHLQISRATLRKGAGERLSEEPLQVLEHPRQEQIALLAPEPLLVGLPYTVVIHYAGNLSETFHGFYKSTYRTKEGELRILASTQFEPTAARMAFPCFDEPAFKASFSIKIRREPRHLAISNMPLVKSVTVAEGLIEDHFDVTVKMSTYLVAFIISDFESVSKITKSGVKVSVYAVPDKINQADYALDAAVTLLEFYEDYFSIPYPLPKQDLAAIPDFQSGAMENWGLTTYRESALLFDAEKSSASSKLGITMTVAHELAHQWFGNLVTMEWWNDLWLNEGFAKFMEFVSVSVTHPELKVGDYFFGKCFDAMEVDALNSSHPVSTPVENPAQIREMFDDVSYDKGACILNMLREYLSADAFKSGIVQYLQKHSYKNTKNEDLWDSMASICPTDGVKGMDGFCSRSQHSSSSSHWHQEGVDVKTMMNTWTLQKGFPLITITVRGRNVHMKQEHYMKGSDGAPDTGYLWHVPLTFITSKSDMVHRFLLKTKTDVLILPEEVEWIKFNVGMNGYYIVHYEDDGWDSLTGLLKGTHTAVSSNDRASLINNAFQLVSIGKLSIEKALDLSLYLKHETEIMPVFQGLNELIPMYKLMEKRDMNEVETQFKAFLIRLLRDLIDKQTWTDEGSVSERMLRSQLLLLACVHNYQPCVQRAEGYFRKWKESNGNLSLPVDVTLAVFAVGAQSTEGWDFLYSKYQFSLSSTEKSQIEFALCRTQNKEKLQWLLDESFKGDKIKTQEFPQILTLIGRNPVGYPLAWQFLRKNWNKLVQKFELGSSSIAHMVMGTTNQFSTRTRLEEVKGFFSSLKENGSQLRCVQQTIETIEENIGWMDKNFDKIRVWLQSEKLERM
* marks the source's active call; other numbers are inactive results. Hits are enriched below; roughly 3.1% of the tested compounds scored in any of these assays.

`Cc1ccc2nc(N3C(=O)C(O)=C(C(=O)c4ccco4)C3c3ccc(C)o3)sc2c1` (stereo not given) gave CASP6 VEID inh 0, FGF22 binding 0, SIRT5 block 10 and ERAP1 HTS inh -5.
Screening CCCN1CCN(C(=O)c2ccc3nc(CC)c(CC)nc3c2)CC1 returned CASP6 VEID inh 1, FGF22 binding 0, SIRT5 block 20* and ERAP1 HTS inh 1.
Screening CN1C(=O)c2cc(NS(C)(=O)=O)ccc2OC[C@@H]2O[C@H](CC(=O)NC3CCCCC3)CC[C@H]21 returned CASP6 VEID inh -1, FGF22 binding 0, SIRT5 block 9 and ERAP1 HTS inh -2.
Screening COc1ccc2c3c([nH]c2c1)[C@@H](CO)N(C(=O)c1ccccn1)CC31CN(S(C)(=O)=O)C1 returned CASP6 VEID inh 0, FGF22 binding 0, SIRT5 block 2 and ERAP1 HTS inh 0.
Screening CCOC(=O)c1c(NC(=O)/C=C/C(=O)O)sc(C)c1-c1ccc(C(C)(C)C)cc1 returned CASP6 VEID inh 42*, FGF22 binding 1.7*, SIRT5 block 3 and ERAP1 HTS inh 5.
COC(=O)C1=C(C(=O)OC)[C@@H]2Nc3ccccc3[C@@]23C[C@@H](C(=O)OC)N(C(=O)CC(C)C)C3=N1 was read as CASP6 VEID inh 3, FGF22 binding 0, SIRT5 block 21* and ERAP1 HTS inh 5.
CCOCCCNC(C(=O)Nc1ccc(OC)c(Cl)c1)c1ccccc1 (stereo not given) was read as CASP6 VEID inh 0, FGF22 binding 43*, SIRT5 block -4 and ERAP1 HTS inh 2.
For CC=Cc1ccc2n(c1=O)C[C@H]1[C@H](CO)[C@@H](C(=O)N3CCc4ccccc4C3)[C@@H]2N1CCC (mixture of isomers) the results were CASP6 VEID inh 1, FGF22 binding 0, SIRT5 block 4 and ERAP1 HTS inh -3.
For NNC(=O)c1sc(-c2ccc(Cl)cc2)cc1N the results were CASP6 VEID inh 0, FGF22 binding 44*, SIRT5 block -5 and ERAP1 HTS inh 0.
`C[C@H](CO)N1C[C@H](C)[C@@H](CN(C)S(=O)(=O)c2ccc(Cl)cc2)Oc2ccc(NC(=O)Nc3ccc(C(F)(F)F)cc3)cc2CC1=O` gave CASP6 VEID inh -1, FGF22 binding 0, SIRT5 block 1 and ERAP1 HTS inh 1.
`Cc1nnc(SCC2=C(C(=O)O)N3C(=O)C(NC(=O)Cn4ncc(Cl)c4C)C3SC2)s1` (stereo not given) gave FGF22 binding 43*, SIRT5 block -2 and ERAP1 HTS inh 1.
For Cc1noc2ncnc(Oc3ccccc3Cl)c12 the results were FGF22 binding 43*, SIRT5 block -4 and ERAP1 HTS inh -2.
`COCc1cc(C)nc(SCc2ccccc2)c1C#N` gave CASP6 VEID inh 1, FGF22 binding 0 and SIRT5 block 0.
Screening CO[C@@H](CN(C)S(=O)(=O)c1ccc(Cl)cc1)[C@@H](C)CN(Cc1ccccc1Cl)[C@@H](C)CO returned CASP6 VEID inh -1, FGF22 binding 0, SIRT5 block -1 and ERAP1 HTS inh 2.
Screening CC(C)(C)NC(=O)CC1C(=O)NCCN1Cc1c(F)cccc1Cl (stereo not given) returned CASP6 VEID inh -3, FGF22 binding 0, SIRT5 block -2 and ERAP1 HTS inh 1.
`C(=C\c1ccc(C2[C@H]3CNC[C@@H]2N3Cc2ccccn2)cc1)/c1ccccc1` (stereo not given in full) gave CASP6 VEID inh 50*, SIRT5 block 1 and ERAP1 HTS inh 4.
`O=C1NC[C@@H](CCCCN2C[C@H](Cc3ccccc3)N(CC3CCCCC3)C(=O)C2=O)N(Cc2ccccc2)C1=O` gave CASP6 VEID inh 10, FGF22 binding 5.4*, SIRT5 block -2 and ERAP1 HTS inh -2.
Cc1ccc(S(=O)(=O)Nc2ccc3c(c2)C(=O)N([C@@H](C)CO)C[C@@H](C)[C@H](CN(C)S(=O)(=O)c2ccc(Cl)cc2)OCCCC[C@@H](C)O3)cc1 was read as FGF22 binding 0.
For Cc1ccc(-c2cnc3c(c2)C(=O)N([C@H](C)CO)C[C@H](C)[C@@H](CN(C)CC2CCCC2)O3)cc1 the results were CASP6 VEID inh 7, FGF22 binding 0, SIRT5 block 3 and ERAP1 HTS inh -2.
`COc1ccc(-c2csc(Nc3ccc(C)cn3)n2)cc1` gave CASP6 VEID inh -2, FGF22 binding 61*, SIRT5 block -1 and ERAP1 HTS inh -3.
For Cc1ccc(S(=O)(=O)N(CC(=O)O)Cc2ccco2)cc1 the results were CASP6 VEID inh 63*, SIRT5 block -1 and ERAP1 HTS inh 1.
O=C(C[C@H]1CC[C@@H](NC(=O)C2CCOCC2)[C@H](CO)O1)NCc1ccccc1Cl was read as CASP6 VEID inh -2, FGF22 binding -1, SIRT5 block 8 and ERAP1 HTS inh -3.
Screening CCCC(=O)Nc1ccc2c(c1)C(=O)N(C)[C@H]1CC[C@@H](CC(=O)NC3CCCC3)O[C@H]1CO2 returned CASP6 VEID inh -1, FGF22 binding 0, SIRT5 block 0 and ERAP1 HTS inh 1.
O=C(Nc1ccnn1C1CCN(Cc2ccc(OC(F)F)cc2)CC1)C1CCCC1 was read as CASP6 VEID inh -5, FGF22 binding 0, SIRT5 block 19* and ERAP1 HTS inh 2.
For COCC(=O)N(C)C[C@H]1Oc2cc(-c3cccnc3)ccc2S(=O)(=O)N([C@@H](C)CO)C[C@H]1C the results were CASP6 VEID inh 1, FGF22 binding 0, SIRT5 block -6 and ERAP1 HTS inh -1.
`CCCC(=O)N1CC2(CN(Cc3nccs3)C2)c2c([nH]c3cc(OC)ccc23)[C@@H]1CO` gave CASP6 VEID inh -3, SIRT5 block 2 and ERAP1 HTS inh 1.
COc1ccc(NC(=O)N(C)C[C@@H]2Oc3ccc(NS(=O)(=O)c4ccc(F)cc4)cc3C(=O)N([C@H](C)CO)C[C@H]2C)cc1 was read as CASP6 VEID inh -2, FGF22 binding 0, SIRT5 block 40* and ERAP1 HTS inh 3.
`Cc1c(C)c2ccc(O)c(CN3CCCC3)c2oc1=O` gave CASP6 VEID inh -5, FGF22 binding 0, SIRT5 block -117 and ERAP1 HTS inh 51*.
For COCC(=O)Nc1ccc2c(c1)[C@H]1C[C@@H](CC(=O)N3CCc4ccccc4C3)O[C@H](CO)[C@H]1O2 the results were CASP6 VEID inh -2, FGF22 binding 0, SIRT5 block 10 and ERAP1 HTS inh -2.
`COc1cc(-c2c(-c3ccc4c(c3)OCO4)noc2-c2ccsc2)ccc1F` gave CASP6 VEID inh 0, FGF22 binding 0, SIRT5 block 17* and ERAP1 HTS inh -4.
Cc1cc(=O)oc2cc(OC(C)C(=O)NCC3CCCO3)ccc12 (stereo not given) was read as CASP6 VEID inh -2, FGF22 binding 44*, SIRT5 block 5 and ERAP1 HTS inh -3.
`COc1cccc(-c2ccc([C@H]3[C@@H](CO)N4CCCCN(CC5CCOCC5)C[C@H]34)cc2)c1` gave CASP6 VEID inh 0, FGF22 binding 0 and ERAP1 HTS inh 0.
`CCOCCCNCc1cn(-c2ccc(F)cc2F)nc1-c1ccccc1C` gave CASP6 VEID inh -3, FGF22 binding 43*, SIRT5 block 1 and ERAP1 HTS inh 3.
COc1ccc(S(=O)(=O)N(C)C[C@H]2OCCCC[C@@H](C)Oc3ccc(NC(=O)Nc4ccc(F)cc4)cc3C(=O)N([C@@H](C)CO)C[C@H]2C)cc1 was read as CASP6 VEID inh 4, FGF22 binding 0, SIRT5 block 17* and ERAP1 HTS inh 0.
